Measured values reported in PubChem BioAssay (NCATS).
Inconclusive results are not listed. Active and inactive are the calls of the source. Calls come from the whole dose curve; as a rule, active = well fitted curve in the direction sought with a large enough effect; inconclusive = small, poorly fitted or top-dose-only effect, or another doubt; inactive = no such curve, though single readings can be large; an effect the other way counts as inactive or inconclusive.

Columns and labels:
NIH3T3 = assay: qHTS assay to identify novel small-molecules to repurpose for Merkel cell carcinoma treatment (AID 1296009); conditions: MCC and control cell lines, CellTiter-Glo viability, 72 h; series mostly up to 44.8 µM; note: nearly all actives have a fitted effect of over 60% in size
In short: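 Cell viability measured by CellTiter-Glo following 72 hr compound treatment at 37 degree celsius, with NPC and MIPE libraries tested in 8- and 11-point concentration series.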

C33A = assay: Primary qHTS to identify gynecologic anti-cancer compounds using libraries of approved drugs and bioactive compounds (AID 1345084); conditions: Gynecologic cancer cell panel viability, ATPlite luminescence, 48 h; series mostly up to 57.5 µM; note: nearly all actives have a fitted effect of over 55% in size
In short: (§1)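 Luminescence from the ATPlite ATP-monitoring reagent indicates viable cell number; lower signal means cytotoxicity. Cells received compound 16 h after seeding and were exposed for 48 h across five concentrations.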

CAOV3 = assay: as above; conditions: Gynecologic cancer cell panel viability, ATPlite luminescence, 48 h; series mostly up to 57.5 µM
In short: as §1

CASKI = assay: as above; conditions: Gynecologic cancer cell panel viability, ATPlite luminescence, 48 h; series mostly up to 57.5 µM
In short: as §1

Es-2 = assay: as above; conditions: Gynecologic cancer cell panel viability, ATPlite luminescence, 48 h; series mostly up to 57.5 µM
In short: as §1

HeLa = assay: as above; conditions: Gynecologic cancer cell panel viability, ATPlite luminescence, 48 h; series mostly up to 57.5 µM
In short: as §1

Hek293T = assay: as above; conditions: Gynecologic cancer cell panel viability, ATPlite luminescence, 48 h, control line for the selectivity index; series mostly up to 57.5 µM
In short: as §1

JEG-3 = assay: as above; conditions: Gynecologic cancer cell panel viability, ATPlite luminescence, 48 h; series mostly up to 57.5 µM
In short: as §1

OV90 = assay: as above; conditions: Gynecologic cancer cell panel viability, ATPlite luminescence, 48 h; series mostly up to 57.5 µM
In short: as §1

PA-1 = assay: as above; conditions: Gynecologic cancer cell panel viability, ATPlite luminescence, 48 h; series mostly up to 57.5 µM
In short: as §1

Tov-21-G = assay: as above; conditions: Gynecologic cancer cell panel viability, ATPlite luminescence, 48 h; series mostly up to 57.5 µM
In short: as §1

Tov112D = assay: as above; conditions: Gynecologic cancer cell panel viability, ATPlite luminescence, 48 h; series mostly up to 57.5 µM
In short: as §1

SKOV3 = assay: as above; conditions: Gynecologic cancer cell panel viability, ATPlite luminescence, 48 h; series mostly up to 57.5 µM
In short: as §1

Measured: Potency
Potency is the fitted concentration of half-maximal effect.

COCC(c1ccc(C(F)(F)F)cc1)N1CCN(C2(C)CCN(C(=O)c3c(C)ncnc3C)CC2)CC1C (centres undefined)
not listed: SKOV3
inactive: all other assays above

CNC(C)C(=O)NC(C(=O)N1CCCC1C(=O)Nc1snnc1-c1ccccc1)C1CCCCC1 (centres undefined)
not listed: Tov-21-G | SKOV3
inactive: all other assays above

Cc1cc(C(=O)Nc2cc(Oc3ccc4nc(NC(=O)C5CC5)cn4n3)ccc2C)n(C)n1
active: SKOV3 10 µM
not listed: NIH3T3 | Tov-21-G | Tov112D
inactive: all other assays above

CC[C@@H](C)Nc1cc(C(=O)NC2CC3CC[C@@H](C2)N3c2ccc(C(=O)C3CC3)cn2)c(C)cc1C(N)=O (some centres undefined)
active: NIH3T3 0.184 µM | CAOV3 0.794 µM | Hek293T 0.316 µM | OV90 0.316 µM | PA-1 0.316 µM | Tov-21-G 0.398 µM

CCn1c(-c2nonc2N)nc2c(C#CCO)ncc(OCCCN)c21
inactive: NIH3T3 | C33A | Es-2 | HeLa | Tov-21-G
active: CASKI 25.1 µM

CCC(C)C(=O)OC12C(OC(C)=O)C(C)C3(O)C(C=C(CO)CC4(O)C(=O)C(C)=CC43)C1C2(C)C (centres undefined)
active: Es-2 0.316 µM
not listed: C33A | OV90 | PA-1
inactive: all other assays above

COc1ccccc1-c1ccc(-c2cn(C(=O)N3CCCCC3Cc3ccccc3)nn2)cc1 (centres undefined)
not listed: HeLa | Hek293T | OV90 | PA-1
inactive: all other assays above

CC(=O)O[C@H]1CC2C(COC(=O)CC(C)C)=CO[C@@H](OC(=O)CC(C)C)C2[C@]12CO2 (some centres undefined)
not listed: CAOV3 | CASKI | PA-1 | SKOV3
inactive: all other assays above

COc1ccc(S(=O)(=O)Nc2c(C)cc(C)cc2C)cc1
not listed: NIH3T3 | Tov112D
inactive: all other assays above

CC(=O)OC(C)(C)/C=C/C(=O)[C@](C)(O)[C@H]1C(O)C[C@@]2(C)[C@@H]3CC=C4[C@@H](C=C(O[C@@H]5O[C@H](CO)[C@@H](O)[C@H](O)[C@H]5O)C(=O)C4(C)C)[C@]3(C)C(=O)C[C@]12C (some centres undefined)
not listed: CAOV3 | SKOV3
inactive: all other assays above

COc1ccc(C2(CNC(=O)c3ccc(NC(=O)c4ccco4)cc3)CCOCC2)cc1
not listed: NIH3T3 | Tov112D
inactive: all other assays above

O=C1Cc2c([nH]c3ccc(Br)cc23)-c2ncccc2N1
not listed: CAOV3 | HeLa | OV90
inactive: all other assays above

Cc1ccc(NC(=O)c2ccc(CN3CCNCC3)cc2)cc1Nc1nccc(-c2cccnc2)n1
inactive: NIH3T3
active: CAOV3 22.4 µM | CASKI 17.8 µM | Es-2 15.8 µM | Hek293T 11.2 µM | JEG-3 17.8 µM | OV90 14.1 µM | PA-1 12.6 µM | Tov-21-G 28.2 µM | Tov112D 28.2 µM

O=C(NCC1(N2CCN(c3ccccc3)CC2)CCOCC1)c1cccnc1Sc1ccccc1
not listed: NIH3T3 | Tov112D
inactive: all other assays above

CC1=CC2/C=C(\C)CCC(O)C/C=C/C(=O)OC23C(=O)NC(CC(C)C)C3C1C (centres undefined)
not listed: CAOV3
inactive: all other assays above
